Sampled rows, rich in hits. Any-hit rate of the full collection: about 21%.
Cycloheximide cs = counter-screen for Shiga toxin inhibitors: cycloheximide protein synthesis inhibition | max response, % | hit rate 12% among 300,000 | cell reporter, cycloheximide protein synthesis inhibition counterscreen; in the data active = max response mostly above about 13%, no sharp cut-off; inactive = mostly below about 14%; note: read at 38.3 µM for the half of the compounds with a filed dose; 0% is about no effect
Shiga inhibitor = Shiga toxin inhibition; hit rate 9.2% among 290,000; Vero cells, Shiga toxin protein synthesis inhibition reporter; inhibition, % at 38.7 µM; AID 2315; in the data active = inhibition mostly above about 28%, no sharp cut-off; inactive = mostly below about 43%; note: 0% is about no effect
Pf growth 48h = P. falciparum growth inhibition at 48 hours (one generation). P. falciparum luciferase growth in erythrocytes, 48 h. Potency, µM (top dose mostly 28.7 µM), for the others: at the highest dose activity change, negative = inhibition, actives largely listed as inhibitors. hit rate 5.9% among 310,000. AID 504832; note: potency is the fitted concentration of half-maximal effect; % is set by controls: 0 for no effect and ±100 for the full control effect
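Erythrocytes infected with P. falciparum carrying an integrated firefly luciferase reporter (2% hematocrit, 0.1% parasitemia final) were exposed to compounds in RPMI 1640 with 0.5% Albumax at 37 C, 5% CO2. Growth inhibition was scored as reduced luminescence.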
HCMV inh = inhibitors of human cytomegalovirus; HFF cells, HCMV-luciferase reporter, 72 h; stronger effect = lower value; activity change, negative = inhibition, % at 57.5 µM; hit rate 4.5% among 410,000; AID 1259415; in the data active = activity change below about -60%; inconclusive = no clear call, values can overlap the other calls; inactive = above about -39%; note: % is set by controls: 0 for no effect and ±100 for the full control effect
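Human foreskin fibroblasts infected with luciferase-reporter HCMV at MOI 1 PFU/cell, compounds at two doses. Luciferase measured 72 h post infection; normalized to buffer-only basal and Salinomycin (10uM) controls.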
HCV inhibitor = inhibitors of hepatitis C virus infection; Huh7.5.1 HCVcc-Cre infection, luciferase reporter, 44 h; Potency, µM (top dose mostly 41.8 µM), for inactives: top-dose activity change, negative = inhibition, most hits filed as inhibitors; hit rate 3.4% among 340,000; note: potency is the fitted concentration of half-maximal effect; % is set by controls: 0 for no effect and ±100 for the full control effect
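1,000 cells/well; 4 h culture; + compound; + HCVcc-Cre (~0.5 moi); 44 h; luciferase substrate, RT 15 min; read 15 sec.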
Pf growth 96h = P. falciparum growth inhibition at 96 hours. hit rate 6.9% among 320,000. Potency, µM (doses to about 28.7 µM), without a hit: at the highest dose activity change, negative = inhibition, usual class: inhibitors. AID 504834. P. falciparum luciferase reporter growth, 96 h; note: potency is the fitted concentration of half-maximal effect; % is set by controls: 0 for no effect and ±100 for the full control effect
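Luminescence readout: decreased luciferase signal marks inhibited growth of reporter-expressing P. falciparum in infected red cells (2% hematocrit, 0.05% parasitemia final), exposed to compound two generations (96 h, 37 C, 5% CO2).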
* marks the source's active call; other numbers are inactive results; ? = inconclusive; nt = no result given; [ ] = another dose, or the depositor's remark. Unless noted, calls come from the whole dose curve; as a rule, active = well fitted inhibition curve with a large enough effect; inconclusive = small, poorly fitted or top-dose-only effect, or another doubt; inactive = no such curve, though single readings can be large or run the other way.

SMILES	Cycloheximide cs	Shiga inhibitor	Pf growth 48h	HCMV inh	HCV inhibitor	Pf growth 96h
Cc1cc(N2CCN(c3ccccc3F)CC2)nc2cc(O)ccc12	25.0*	94.6*	10.4µM*	131.0	-24.6%	0.0%
Cc1ccc(-n2cccc2C(=O)NS(=O)(=O)c2ccc(C)cc2)cc1	1.5	10.2	11.3%	67.8	-7.0%	46.1%
O=C(NCc1ccc2c(c1)OCO2)c1cc(-c2ccncc2)nc2ccccc12	-2.0	9.4	?	-9.0	-18.2%	?
COc1cccc2cc(-c3ccnc(N)n3)oc12	32.7*	106.7*	15.5%	122.3	-22.6%	476.3%
O=Cc1c(-c2ccccc2)nc2ccccn12	11.5	21.4	-2.4%	-17.0	4.6%	13.1µM*
COC(=O)c1ccccc1NC(=O)CSc1nc(=O)cc(N)n1-c1ccccc1	nt	nt	nt	-5.1	nt	nt
O=C(CSc1nc(NS(=O)(=O)c2ccccc2)cc(=O)[nH]1)Nc1ccc(F)cc1	-1.5	-5.8	-20.3%	86.1	6.8%	1.85µM*
CCCCNC(=O)COn1nnc2ccc(S(=O)(=O)N3CCOCC3)cc21	nt	nt	4.2%	-7.2	-4.6%	3.8%
CC(C)Cn1c(/C=C/c2ccc(F)cc2)nc2ccccc21	nt	nt	nt	29.2	nt	nt
COc1ccc(C2C(C(=O)N3CCCCC3)CC(=O)N2c2ccc(OC)cc2)cc1 (stereo unspecified)	-2.3	24.9	1.65µM*	68.1	5.0%	9.28µM*
CN(C)c1cc2c(cc1NC(=O)c1ccc(F)cc1)n(C)c(=O)n2C	nt	nt	nt	21.0	nt	nt
CN(C)c1ncc([N+](=O)[O-])cc1C(F)(F)F	4.5	10.5	0.738µM*	-4.4	13.7%	38.3%
O=C(CCl)N1N=C(c2ccco2)CC1c1cccs1 (stereo unspecified)	1.0	-5.5	11.7µM*	nt	?	?
CC1N(C)c2cc(NC(=O)c3ccco3)ccc2C1(C)C (stereo unspecified)	44.3*	74.2*	-70.6%	-69.9*	-27.9%	15.6%
COc1cc(C)ccc1OCCOc1c(C)cccc1Cl	23.9*	57.3*	13.0%	60.0	-11.7%	56.3%
CCC(C)Sc1ccc([C@@H]2[C@@H]3C(=O)N(CC)C(=O)[C@@H]3[C@]3(C(=O)OC)CCCCN23)cc1OC (stereo partly specified)	nt	nt	nt	13.6	11.2µM*	nt
O=C(Cc1ccccc1)NNC(=O)Cc1ccccc1	-2.9	-8.0	13.1%	-16.1	7.8%	10.1%
O=S(=O)(c1ccc(Cl)cc1)c1nc(-c2cccs2)oc1SCc1ccccc1F	nt	nt	nt	-22.0	nt	nt
O=C(COc1ccc(Cl)cc1Cl)Nc1ccc2nc3n(c(=O)c2c1)CCCC3	5.9	-6.0	-22.6%	-21.8	-12.0%	?
CCCCOc1ccc(OCCNS(=O)(=O)N(C)C)cc1	20.5*	44.5	10.6%	?	-60.7%	-14.9%
Cn1cccc1C(=O)OCC(=O)NC1CCS(=O)(=O)C1 (stereo unspecified)	1.2	-9.2	1.47µM*	107.1	6.0%	18.3%
CCOc1ccc(/C=C/c2nc(C#N)c(N3CCCCC3)o2)cc1	nt	nt	nt	-34.1	nt	nt
CN(Cc1cccc(F)c1)C(=O)C1CC(=O)N(Cc2ccco2)C1 (stereo unspecified)	nt	nt	nt	-18.2	nt	nt
CCOC(=O)N1CCN(C(=O)CCCn2nc(C)c3sc4ccccc4c3c2=O)CC1	13.3	67.9*	5.22µM*	-8.2	-3.8%	13.9%
COc1ccccc1NC(=O)c1ncoc1-c1ccco1	nt	nt	nt	13.0	nt	nt
SMILES	Cycloheximide cs	Shiga inhibitor	Pf growth 48h	HCMV inh	HCV inhibitor	Pf growth 96h
COc1cc(NC(=O)CN2CCN(CC(=O)Nc3ccccc3OC)CC2)cc(OC)c1	1.8	-6.9	-19.5%	54.2	0.3%	9.0%
Cc1cc(C(=O)N2CCCC(C(=O)c3cc(F)ccc3F)C2)c(C)o1 (stereo unspecified)	-2.8	-3.5	19.0%	0.0	9.2%	?
COc1cc(NC(=O)CN2C(=O)COc3ccc(S(=O)(=O)NC4CCCC4)cc32)cc(OC)c1	nt	nt	nt	9.9	nt	nt
COC(=O)c1c(C)oc2ccc(N(C(=O)Oc3ccccc3)S(=O)(=O)c3ccc(Cl)c([N+](=O)[O-])c3)cc12	0.4	9.5	?	nt	?	1.3%
Cc1noc(C)c1CSc1ccccc1C(=O)N(C)CC(=O)Nc1cccc(F)c1	nt	nt	-8.6%	-0.5	?	-24.7%
CC[C@@H]1CCC[C@@H](O)[C@@H](C)C(=O)O[C@H](C)[C@@H](C)C/C=C(C)/C(OC)=C\C(=O)N(C)C([C@@H](C)CC)C(=O)N(C)[C@@H](C(C)C)C(=O)N(C)[C@@H](COC)C(=O)N2CCC[C@H]2C(=O)N(C)[C@@H](C(C)C)C(=O)N2CCC[C@H]2C(=O)O1 (stereo partly specified)	nt	nt	nt	-101.9*	nt	nt
COc1cc(CN(C(=O)c2ccc(Cl)cc2)C2CCS(=O)(=O)C2)cc(OC)c1OC (stereo unspecified)	nt	nt	nt	-0.4	nt	nt
CCCC1=C(C(=O)OCC)C(c2ccc(OC)c(CSc3ccccn3)c2)C(C#N)=C(N)O1 (stereo unspecified)	5.0	-2.4	9.28µM*	-30.3	9.1%	?
O=C(Cc1ccccc1Cl)Nc1cc(S(=O)(=O)N2CCOCC2)ccc1N1CCOCC1	nt	nt	?	-16.0	0.8%	10.4µM*
CCOC(=O)N1CCN(C(=O)c2ccccc2N(Cc2ccccc2)S(=O)(=O)c2ccccc2)CC1	-2.8	22.1	4.65µM*	7.3	-19.0%	21.9%
CCOc1ccc(/C=N/NC(=O)c2nnn(-c3nonc3N)c2-c2cccs2)cc1	11.2	3.5	14.5%	-12.2	-15.2%	-7.6%
CCc1cc2c(s1)c1cnn(Cc3ccccc3F)c(=O)c1n2C	10.3	17.1	nt	nt	nt	nt
COc1cccc(-c2ccc(-c3noc(-c4ccccc4Br)n3)c(OC)n2)c1	nt	nt	nt	5.5	nt	nt
CCCCNC(=O)c1cccc(S(=O)(=O)N2CC3(C)CC2CC(C)(C)C3)c1 (stereo unspecified)	nt	nt	?	?	?	11.7µM*
Cc1nnc(NCCc2ccccc2)c2ccccc12	41.7*	131.7*	114.8%	116.6	-23.0%	34.0%
CCCN1CCN(C(=O)c2cc3c(s2)-c2ccccc2OC3)CC1	26.1*	31.5*	49.2%	60.7	-8.8%	24.0%
Brc1ccc(-c2noc3c2-c2nc(-c4ccccc4)sc2CC3)cc1	nt	nt	nt	2.8	8.7%	nt
CCOP(=O)(CCP(=O)(OCC)OCC)OCC.C[CH2][Sn]([Cl])([Cl])[CH2]C	nt	nt	nt	-101.0*	1.58µM*	nt
Cc1nc(SC(C)C(=O)NC2CCCCC2C)c2c(C)c(C)sc2n1 (stereo unspecified)	-3.2	3.1	7.6%	?	11.9%	14.7µM*
CCOC(=O)N1CCN(C(=O)c2cc3c(s2)-c2ccccc2OC3)CC1	8.3	14.0	0.3%	-16.0	9.4%	8.28µM*
CCOc1ccccc1N(CC(=O)NCCSc1ccccn1)S(=O)(=O)c1ccccc1	1.0	-6.3	14.7µM*	?	1.9%	?
O=C(Nc1ccc(F)cc1F)c1cc2ccc3cccnc3c2[nH]1	nt	nt	nt	4.9	nt	nt
CCCSc1nnc2c(n1)OC(c1cccs1)Nc1ccc(Br)cc1-2 (stereo unspecified)	nt	nt	nt	61.8	nt	nt
COc1ccc(NC(=O)c2cc(-c3cccnc3)nc3ccc(C)cc23)cc1OC	-4.6	-8.0	?	-16.7	?	?
Cc1[nH]n(-c2ccccc2)c(=O)c1N=Nc1ccccc1C(=O)O	6.9	-5.0	7.2%	-14.4	-11.0%	?
Cc1ccn2c(=O)c(C(=O)NC(C)c3ccccc3)c(O)nc2c1 (stereo unspecified)	nt	nt	nt	-70.2*	nt	nt
